Experimental findings from PubChem BioAssay (EPA / NIEHS) are described below.

The source made the active and inactive calls. How the source made its calls: active means hit-call score of the fitted dose curve at least 0.9, where 1 is the maximum; inactive means score below 0.9.

Assay [1] can be described thus: ATG_M_32_CIS: Attagene CIS-FACTORIAL HepG2 Assay for M32 Transcription Factor (Internal Marker) (AID 2282949).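 Further: background control marker of the multiplexed CIS panel rather than a real target.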 As to conditions: HepG2 Attagene cis-factorial M32 reporter, mRNA; actives raise or lower the signal. A digest of the protocol: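 Using DMSO as baseline, bidirectional curve fits were applied to reporter mRNA signals. These came from transiently transfected HepG2 cells exposed for 24 h, with RNA analysed by RT-PCR, FAM primer extension, HpaI digestion and CE.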

Assay [2] is described as follows: ATG_M_06_CIS: Attagene CIS-FACTORIAL HepG2 Assay for M06 Transcription Factor (Internal Marker) (AID 2282950). As to conditions: HepG2 Attagene CIS-FACTORIAL M06 internal marker reporter; actives raise or lower the signal. A digest of the protocol:
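Serves as a background control readout. Transfected HepG2 exposed to compounds for 24 h, then reporter transcripts quantified by fluorescent RT-PCR and capillary electrophoresis. Both directions fitted against DMSO baseline.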

In assay [3] the target is Hypoxia-inducible factor 1-alpha (Homo sapiens) (UniProt Q16665). In words: ATG_HIF1a_CIS: Attagene CIS-FACTORIAL HepG2 Assay for human Hypoxia Inducible Factor 1 (HIF1A) (AID 2282951). As to conditions: HepG2 Attagene cis-factorial HIF1a reporter transcription; actives raise or lower the signal. A digest of the protocol: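 Measures endogenous transcription-factor activity through cis-regulated reporter mRNA in HepG2. Cells dosed 24 h; transcripts quantified by RT-PCR with 6-FAM-labelled products separated by capillary electrophoresis; DMSO serves as negative control.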
Sequence of Hypoxia-inducible factor 1-alpha (Homo sapiens) (Q16665 whole entry, looked up): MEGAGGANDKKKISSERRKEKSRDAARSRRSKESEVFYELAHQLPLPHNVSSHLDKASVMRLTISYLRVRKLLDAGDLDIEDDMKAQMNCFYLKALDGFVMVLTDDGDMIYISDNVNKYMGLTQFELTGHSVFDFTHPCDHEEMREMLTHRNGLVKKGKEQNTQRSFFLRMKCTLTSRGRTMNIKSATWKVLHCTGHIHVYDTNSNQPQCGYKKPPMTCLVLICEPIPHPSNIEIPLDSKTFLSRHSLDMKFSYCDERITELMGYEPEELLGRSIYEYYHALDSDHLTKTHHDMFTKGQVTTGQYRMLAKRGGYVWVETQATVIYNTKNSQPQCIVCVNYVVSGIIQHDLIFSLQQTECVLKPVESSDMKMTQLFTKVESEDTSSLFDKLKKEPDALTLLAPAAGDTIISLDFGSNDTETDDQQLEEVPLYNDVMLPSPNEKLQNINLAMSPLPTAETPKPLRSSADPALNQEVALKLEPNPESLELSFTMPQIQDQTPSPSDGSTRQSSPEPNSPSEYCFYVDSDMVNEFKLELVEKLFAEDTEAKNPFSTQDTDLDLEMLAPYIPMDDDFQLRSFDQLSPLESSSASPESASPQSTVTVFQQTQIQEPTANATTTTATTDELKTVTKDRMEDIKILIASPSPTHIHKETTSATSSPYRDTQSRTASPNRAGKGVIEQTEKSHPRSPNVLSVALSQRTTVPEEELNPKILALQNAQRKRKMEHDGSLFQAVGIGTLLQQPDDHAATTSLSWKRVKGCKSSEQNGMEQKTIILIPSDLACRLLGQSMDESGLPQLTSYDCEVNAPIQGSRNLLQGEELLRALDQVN

Assay [4] addresses Hepatocyte nuclear factor 6 (Homo sapiens) (UniProt Q9UBC0). In words: ATG_HNF6_CIS: Attagene CIS-FACTORIAL HepG2 Assay for human Hepatocyte Nuclear Factor 6 (HNF6) (AID 2282952). As to conditions: HepG2 Attagene cis-factorial HNF6 reporter transcription; actives raise or lower the signal. A digest of the protocol:
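Endogenous transcription factor activity in human HepG2 liver cells was captured through cis-regulated reporter constructs. After 24 h treatment, reporter mRNA was measured by RT-PCR with capillary electrophoresis, and activity was fitted in both directions relative to DMSO.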

Assay [5] has as its target Heat shock factor protein 1 (Homo sapiens) (UniProt Q00613). In words: ATG_HSE_CIS: Attagene CIS-FACTORIAL HepG2 Assay for human Heat Shock Transcription Factor 1 (HSE) (AID 2282953). The note with it: HepG2 HSE cis-reporter, Attagene RNA transcription; actives raise or lower the signal. A digest of the protocol: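 Endogenous transcription factor activity in transiently transfected HepG2, read as reporter mRNA by RT-PCR with fluorescent capillary electrophoresis after 24 h. Gain or loss of signal fitted versus DMSO baseline.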

Assay [6] in a line: ATG_MRE_CIS: Attagene CIS-FACTORIAL HepG2 Assay for human Metal Responsive Element (MRE) (AID 2282954). As to conditions: HepG2 MRE cis-reporter transcription, Attagene multiplex; actives raise or lower the signal. A digest of the protocol:
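RT-PCR/capillary electrophoresis readout of reporter mRNA, 24 h post-dosing, in HepG2 cells transfected with multiplexed cis-regulated reporter constructs. Gain or loss of signal fitted bidirectionally against DMSO baseline.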

Assay [7] in a line: ATG_PXRE_CIS: Attagene CIS-FACTORIAL HepG2 Assay for human Pregnane X Receptor Element (PXRE) (AID 2282957). As to conditions: HepG2 Attagene CIS-FACTORIAL PXRE reporter, mRNA; actives raise or lower the signal. A digest of the protocol:
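Endogenous transcription factor activity in HepG2 was gauged through induction of reporter mRNA driven by a cis-regulating promoter element, sampled 24 h post-treatment. Activity was fitted in both directions against DMSO negative control.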

The nature of assay [8]: ATG_PPRE_CIS: Attagene CIS-FACTORIAL HepG2 Assay for human Peroxisome Proliferator-activated Response Element (PPRE) (AID 2282958). The note with it: HepG2 PPRE cis-element reporter, Attagene transcription factor profiling; actives raise or lower the signal. A digest of the protocol: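 Cells are first transfected transiently with the multiplexed reporter library, then dosed for 24 h. Total RNA is reverse-transcribed, amplified, fluorescently end-labeled and HpaI-cut before capillary electrophoresis; activity is fitted bidirectionally against DMSO controls.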

Assay [9] can be described thus: ATG_RORE_CIS: Attagene CIS-FACTORIAL HepG2 Assay for human RAR-related Orphan Receptor Element (RORE) (AID 2282959). As to conditions: HepG2 Attagene cis-factorial RORE reporter, mRNA; actives raise or lower the signal. A digest of the protocol:
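Cells were HepG2 carrying transfected cis-regulated reporter constructs, dosed for 24 hours. Total RNA was reverse-transcribed and reporter cDNA amplified, fluorescently labeled and sized by capillary electrophoresis. Activity was fitted bidirectionally relative to DMSO.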

A short description of assay [10]: ATG_Sox_CIS: Attagene CIS-FACTORIAL HepG2 Assay for human SRY-box transcription factor (SOX) (AID 2282960). The note with it: HepG2 Attagene cis-factorial SOX reporter, mRNA; actives raise or lower the signal. A digest of the protocol:
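Transient MRTU transfection of HepG2; 24 h compound incubation; TriZol RNA, oligo(dT) RT, PCR, 6-FAM primer extension, HpaI cut, CE. Bidirectional fit, DMSO = baseline.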

Assay [11] has as its target Transcription factor Sp1 (Homo sapiens) (UniProt P08047). Kind of assay: ATG_Sp1_CIS: Attagene CIS-FACTORIAL HepG2 Assay for human Specificity Protein 1 (Sp1) (AID 2282961). As to conditions: HepG2 Sp1 cis-reporter transcription, actives raise or lower the signal. A digest of the protocol: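 Endogenous Sp1 activity was gauged in human liver HepG2 cells bearing transfected reporter units under a cis-regulating promoter. After 24 h dosing, reporter mRNA was quantified by RT-PCR with capillary electrophoresis, and activity fitted bidirectionally versus DMSO.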

Assay [12] concerns the target Signal transducer and activator of transcription 3 (Homo sapiens) (UniProt P40763). Kind of assay: ATG_STAT3_CIS: Attagene CIS-FACTORIAL HepG2 Assay for human Signal Transducer and Activator of Transcription 3 (STAT3) (AID 2282963). The note with it: HepG2, Attagene cis-factorial STAT3 reporter transcription; actives raise or lower the signal. A digest of the protocol:
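Readout: fluorescent reporter mRNA fragments resolved by capillary electrophoresis. Setup: HepG2 transfected with MRTUs reporting endogenous transcription-factor activity, dosed 24 h. Gain or loss of signal fitted bidirectionally against DMSO control.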

The nature of assay [13]: ATG_TA_CIS: Attagene CIS-FACTORIAL HepG2 Assay for human TA Basal Promoter (AID 2282964). As to conditions: HepG2 Attagene CIS-factorial TA basal promoter reporter; actives raise or lower the signal. A digest of the protocol:
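Background-control readout: TA basal promoter reporter mRNA, fitted in both directions relative to DMSO. Measured by RT-PCR and capillary electrophoresis 24 hours after treating HepG2 human liver cells transiently carrying multiplexed cis-regulated reporter constructs.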

Assay [14] is described as follows: ATG_TAL_CIS: Attagene CIS-FACTORIAL HepG2 Assay for human TAL Basal Promoter (AID 2282966).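 Further: background control endpoint measuring basal TAL promoter reporter mRNA not a specific factor.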 The note with it: HepG2 Attagene cis-factorial TAL promoter reporter; actives raise or lower the signal. A digest of the protocol:
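Endogenous transcription-factor activity is sensed in HepG2 cells through transfected cis-promoter reporter constructs. After 24 h dosing, reporter transcripts are quantified by RT-PCR and capillary electrophoresis. Gain or loss of signal is fitted relative to DMSO.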

Assay [15] can be described thus: ATG_TGFb_CIS: Attagene CIS-FACTORIAL HepG2 Assay for human Transforming Growth Factor (TGF) (AID 2282967). As to conditions: HepG2 Attagene CIS TGFb reporter, mRNA transcription; actives raise or lower the signal. A digest of the protocol: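 Endogenous TGFB1-linked transcription factor activity read as reporter mRNA via RT-PCR and capillary electrophoresis, 24 h after dosing transiently transfected HepG2 cells. Gain or loss of signal fitted relative to DMSO.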

Assay [16] in a line: ATG_VDRE_CIS: Attagene CIS-FACTORIAL HepG2 Assay for human Vitamin D Receptor Element (VDRE) (AID 2282968). The note with it: HepG2 VDRE cis-reporter transcription, actives raise or lower the signal. A digest of the protocol: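 Transient MRTU transfection of HepG2, 24 h compound exposure. Readout: reporter transcripts via RT-PCR and capillary electrophoresis, fluorescence. Bidirectional fit vs DMSO.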

Assay [17] has as its target Paired box protein Pax-6 (Homo sapiens) (UniProt P26367). In words: ATG_Pax6_CIS: Attagene CIS-FACTORIAL HepG2 Assay for human Paired Box 6 (PAX6) (AID 2282956). The note with it: HepG2 CIS-FACTORIAL PAX6 reporter transcription, RNA readout; actives raise or lower the signal. A digest of the protocol: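 Read-out is reporter transcript level, measured by RT-PCR with fluorescent primer extension and capillary electrophoresis after 24 h dosing of transfected HepG2 cells. Activity in either direction fitted relative to DMSO control.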

Assay [18] is described as follows: ATG_SREBP_CIS: Attagene CIS-FACTORIAL HepG2 Assay for human Sterol Regulatory Element Binding (SREBP) (AID 2282962). The note with it: HepG2 Attagene cis-factorial SREBP reporter, mRNA; actives raise or lower the signal. A digest of the protocol: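 Endogenous SREBP activity read as cis-element-driven reporter transcript in transiently transfected HepG2, 24 h post-dosing; quantified via RT-PCR plus capillary electrophoresis of fluorescent fragments. Gain or loss of signal fitted relative to DMSO baseline.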

Assay [19] is described as follows: ATG_TCF_b_cat_CIS: Attagene CIS-FACTORIAL HepG2 Assay for human T-Cell-Factor with beta-catenin (TCF/b-cat) (AID 2282965). As to conditions: HepG2 TCF/beta-catenin cis-reporter transcription, actives raise or lower the signal. A digest of the protocol: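 Cells of the HepG2 line carry transiently transfected reporter units whose promoters respond to endogenous factors. Twenty-four hours post-dosing, reporter mRNA induction is measured by fluorescent RT-PCR and capillary electrophoresis, with DMSO as baseline.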

Sequence of Hepatocyte nuclear factor 6 (Homo sapiens) (Q9UBC0 whole entry, looked up): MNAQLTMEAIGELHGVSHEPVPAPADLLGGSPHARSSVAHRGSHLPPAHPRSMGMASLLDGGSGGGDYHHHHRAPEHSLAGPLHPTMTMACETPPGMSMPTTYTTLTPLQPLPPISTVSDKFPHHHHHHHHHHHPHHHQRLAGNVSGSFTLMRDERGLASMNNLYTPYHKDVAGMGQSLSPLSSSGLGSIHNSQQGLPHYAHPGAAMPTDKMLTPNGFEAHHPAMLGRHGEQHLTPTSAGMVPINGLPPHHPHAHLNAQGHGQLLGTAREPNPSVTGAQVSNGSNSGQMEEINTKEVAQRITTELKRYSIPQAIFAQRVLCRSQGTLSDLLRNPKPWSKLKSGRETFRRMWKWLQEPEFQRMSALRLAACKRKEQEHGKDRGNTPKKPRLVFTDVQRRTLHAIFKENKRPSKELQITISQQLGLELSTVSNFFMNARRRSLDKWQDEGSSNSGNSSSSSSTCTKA
Sequence of Signal transducer and activator of transcription 3 (Homo sapiens) (P40763 whole entry, looked up, the tested form may be a part): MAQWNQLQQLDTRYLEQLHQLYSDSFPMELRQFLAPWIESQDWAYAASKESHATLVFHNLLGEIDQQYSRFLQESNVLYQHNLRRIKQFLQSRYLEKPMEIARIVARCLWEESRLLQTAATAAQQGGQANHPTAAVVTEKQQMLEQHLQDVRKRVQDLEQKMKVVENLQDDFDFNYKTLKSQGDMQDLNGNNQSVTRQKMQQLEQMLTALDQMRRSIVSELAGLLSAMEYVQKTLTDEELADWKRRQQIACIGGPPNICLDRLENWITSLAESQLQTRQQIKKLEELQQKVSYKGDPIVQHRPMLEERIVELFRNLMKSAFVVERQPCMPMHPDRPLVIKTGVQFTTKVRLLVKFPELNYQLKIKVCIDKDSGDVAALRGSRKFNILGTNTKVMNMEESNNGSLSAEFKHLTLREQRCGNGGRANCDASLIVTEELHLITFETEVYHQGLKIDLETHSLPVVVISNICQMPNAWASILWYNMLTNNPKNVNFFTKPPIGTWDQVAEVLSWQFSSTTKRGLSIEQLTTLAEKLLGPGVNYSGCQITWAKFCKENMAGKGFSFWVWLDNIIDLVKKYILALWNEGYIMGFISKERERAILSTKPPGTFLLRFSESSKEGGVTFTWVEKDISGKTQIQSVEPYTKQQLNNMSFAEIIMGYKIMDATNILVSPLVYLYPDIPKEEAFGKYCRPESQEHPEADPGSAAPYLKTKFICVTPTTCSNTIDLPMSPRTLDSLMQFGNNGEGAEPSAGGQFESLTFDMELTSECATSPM
Sequence of Heat shock factor protein 1 (Homo sapiens) (Q00613 whole entry, looked up): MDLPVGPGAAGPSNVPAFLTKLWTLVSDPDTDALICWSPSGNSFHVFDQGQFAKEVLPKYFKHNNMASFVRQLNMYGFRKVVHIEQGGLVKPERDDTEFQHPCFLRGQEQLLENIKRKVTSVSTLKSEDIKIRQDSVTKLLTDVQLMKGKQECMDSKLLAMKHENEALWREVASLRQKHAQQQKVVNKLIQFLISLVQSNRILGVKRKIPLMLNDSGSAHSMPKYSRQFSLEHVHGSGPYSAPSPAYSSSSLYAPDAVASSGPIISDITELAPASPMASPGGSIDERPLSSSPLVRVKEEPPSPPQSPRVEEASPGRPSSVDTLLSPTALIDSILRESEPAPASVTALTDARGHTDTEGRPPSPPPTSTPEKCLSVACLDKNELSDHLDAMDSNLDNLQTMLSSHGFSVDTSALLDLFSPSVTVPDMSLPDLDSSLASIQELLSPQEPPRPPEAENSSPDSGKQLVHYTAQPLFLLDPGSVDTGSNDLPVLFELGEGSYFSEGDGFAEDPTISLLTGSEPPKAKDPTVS
Sequence of Paired box protein Pax-6 (Homo sapiens) (P26367 whole entry, looked up): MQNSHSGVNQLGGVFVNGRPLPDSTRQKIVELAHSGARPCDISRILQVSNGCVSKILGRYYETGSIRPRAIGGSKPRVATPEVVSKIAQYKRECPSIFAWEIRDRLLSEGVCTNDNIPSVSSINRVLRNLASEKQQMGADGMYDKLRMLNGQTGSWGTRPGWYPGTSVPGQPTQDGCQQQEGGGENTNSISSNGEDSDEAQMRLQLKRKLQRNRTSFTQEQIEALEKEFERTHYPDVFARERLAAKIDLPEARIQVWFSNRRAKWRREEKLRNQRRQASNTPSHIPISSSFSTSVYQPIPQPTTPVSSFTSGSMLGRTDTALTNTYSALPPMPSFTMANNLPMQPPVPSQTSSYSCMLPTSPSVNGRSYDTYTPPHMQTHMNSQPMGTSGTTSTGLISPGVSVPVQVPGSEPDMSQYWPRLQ
Sequence of Transcription factor Sp1 (Homo sapiens) (P08047 whole entry, looked up): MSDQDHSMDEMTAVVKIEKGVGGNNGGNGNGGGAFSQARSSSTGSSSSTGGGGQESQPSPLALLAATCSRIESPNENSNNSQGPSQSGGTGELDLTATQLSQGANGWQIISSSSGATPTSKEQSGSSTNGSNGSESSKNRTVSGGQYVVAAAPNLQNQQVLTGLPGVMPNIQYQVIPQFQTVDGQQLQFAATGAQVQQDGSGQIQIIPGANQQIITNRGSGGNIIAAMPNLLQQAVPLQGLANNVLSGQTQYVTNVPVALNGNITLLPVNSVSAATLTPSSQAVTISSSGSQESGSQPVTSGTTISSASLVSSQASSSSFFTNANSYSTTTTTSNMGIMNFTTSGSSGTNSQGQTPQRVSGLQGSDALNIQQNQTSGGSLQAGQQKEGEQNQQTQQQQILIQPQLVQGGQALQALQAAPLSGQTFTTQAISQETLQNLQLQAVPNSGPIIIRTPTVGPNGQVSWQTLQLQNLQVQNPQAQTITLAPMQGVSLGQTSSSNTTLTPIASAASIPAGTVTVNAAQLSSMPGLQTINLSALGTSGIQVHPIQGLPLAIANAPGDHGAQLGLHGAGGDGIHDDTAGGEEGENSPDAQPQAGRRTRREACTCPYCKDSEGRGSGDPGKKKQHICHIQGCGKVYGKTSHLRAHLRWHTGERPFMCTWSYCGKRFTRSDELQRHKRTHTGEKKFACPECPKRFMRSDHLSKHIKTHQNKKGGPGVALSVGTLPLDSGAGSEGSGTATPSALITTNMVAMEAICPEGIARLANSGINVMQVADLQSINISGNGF

On to `Cc1cccc(N=Nc2ccc(N(C)C)cc2)c1`, for which the result in assay [1], in assay [2], in [3], in assay [4], in assay [5] and in [6] was inactive. Also, the molecule was classed as inactive in assay [8], in assay [9], in assay [10], in assay [11], in [12] and in [13]. The call in [14] and in [15] was inactive. In addition, the AC50 (usually the midpoint of the concentration-response curve, whichever way the signal moves) in [7] was 10.5 µM (active); in assay [16], 19.8 µM (active).

As to `C[C@H]1C(=O)O[C@@H]2CCN3CC=C(COC(=O)[C@](C)(O)[C@]1(C)O)[C@H]23`, the molecule was classed as inactive in [1], in [2], in [4], in [5], in assay [6] and in [17]. The call in assay [7], in assay [8], in [9], in assay [10], in [11] and in [18] was inactive. Moreover, the molecule was called inactive in assay [12], in assay [13], in assay [19], in assay [14], in [15] and in [16].

Regarding `C=C(C)C(=O)OCC(CC)CCCC` (configuration not stated), the outcome in assay [1], in assay [2], in assay [3], in assay [4], in assay [5] and in [6] was inactive. The molecule was called inactive in assay [17], in [7], in assay [9], in [10], in [11] and in assay [18]. Moreover, the outcome in [12], in [13], in [19], in [14] and in assay [16] was inactive.

Consider `CC1(C)[C@H](/C=C2\CCSC2=O)[C@@H]1C(=O)OCc1coc(Cc2ccccc2)c1`, for which the molecule was called inactive in assay [1], in assay [2], in assay [4], in assay [5], in assay [8] and in [10]. The molecule was classed as inactive in assay [11], in assay [18], in [12], in assay [14] and in assay [15]. Besides, the concentration at half-maximal activity (AC50) in assay [3] is 12.9 µM (active); in assay [6], 19.8 µM (active); in assay [17], 11.1 µM (active); in [9], 24.8 µM (active); in assay [13], 30.5 µM (active).
